# PubChem BioAssay (NCATS)
# Several values for one entry are separate records, joined by “and”; a condition that tells them apart may be missing. Equal values may be shown once. Records with an inconclusive call do not appear. The source holds several records for some structures; these can differ, active in one and inactive in another. Activity calls are given as the source filed them. Calls follow the shape of the dose curve; as a rule, active = well fitted cell-killing curve with a large enough effect; inconclusive = small, poorly fitted or top-dose-only effect, or effect the other way; inactive = no such curve, though single readings can be large or run the other way. Numbered stars: 1 amine (or outer) side, 2 acyl side, 3 side chain; on linkers, the order of the positions; unused ones are H or OH. Bridge positions count the residues as written; N and C are the ends. Square brackets hold non-standard residues; d marks the D form. Peptide text beside a SMILES is read from it. I, II: the chains in the order shown. Actinocin(9to1) = Cc1c2oc3c(C)ccc(C(=O)[*:1])c3nc-2c(C(=O)[*:2])c(N)c1=O; NMeV = CN[CH](C(=O)O)C(C)C; Sar = CNCC(=O)O
# Assay: Viability qHTS for spleen associated tyrosine kinase inhibitor (SYKi) naive MV4-11 cells (AID 1963823); also: nearly all actives have a fitted effect of over 40% in size
# Settings: MV4-11 AML viability, CellTiter-Glo luminescence, 72 h; series mostly up to 45 µM; viability (% of control): at the top concentration
# Excerpt: Department of Medicine, Hematology/Oncology
# University Hospital Frankfurt, Germany.
# Trials have shown promising clinical activity of the selective SYK inhibitor entospletinib in patients with high expressing HOXA9/MEIS1 acute leukemias. As the development of resistance mechanisms is a common problem in the use of targeted drugs, we performed a chemical library screen to identify drug sensitivities in SYK inhibitor resistant AML cells. […] Glucocorticoids are potent immunosuppressants which work in part by inhibiting the transcription of cytokine genes.
# Described herein is a viability screen to look for activity in the SYK inhibitor naive cell line against four NCATS compound libraries (MIPE 5.0, NPC, NPACT, and Kinase) totaling 11372 compounds. Active hits were reacquired for confirmation and further secondary assay testing.
# SEQUENCE No. (e.g., 1, 2, 3, etc.); […] (e.g., Cells, Incubation, Reagent, etc.); VALUE; DESCRIPTION.
# 1; Media; 2uL; white, solid-bottom Corning assay plate.
# 2; Compounds; 23nL; Echo acoustic dispenser.
# 3; Cell; 5uL; 500 cells per well.
# 4: Incubation; 72hr; 37 C, 5% CO2, 95% humidity.
# 5; Reagent; 3uL; CellTiter-Glo reagent (Promega).
# 6; Incubation; 10min; room temperature.
# 7; Detection; Luminescence; ViewLux plate reader (PerkinElmer).
# NOTES (numbers refer to Sequence numbers above
# 1. Quantitative high-throughput screening (qHTS) of small molecule compounds was conducted on naive SYKi MV4-11 cell line.
# 2. Twenty-three nanoliter of small molecule compounds were added to each assay plates using the Echo acoustic dispenser (Beckman Coulter).
# 3. Cells were seeded into the assay plates at a final density of 500 cells in 5uL of media per well using the Multi-drop Combi dispenser.
# 4. Plates were covered with stainless steel gasketed lids and incubated for 72 hours at standard cell culture conditions.
# 5. Viability was assessed by adding 3uL of CellTiter-Glo detection reagent (Promega).
# 6. Plates were covered with gasket lids and incubated for 10 minutes at room temperature.
# 7. Luminescence was measured on a ViewLux plate reader (PerkinElmer).
# Potency is read from the fitted curve at half-maximal effect.
SMILES,viability (% of control),Potency
CC(N=C(NC#N)Nc1ccncc1)C(C)(C)C (stereo not given),82.2% (inactive),
O=c1[nH]c2ccccc2n1CCCN1CCN(C(c2ccccc2)c2ccccc2)CC1,,15 µM (active)
O=C(O)/C=C/c1ccc(O[C@@H]2O[C@H](CO)[C@@H](O)[C@H](O)[C@H]2O)cc1,99.6% (inactive),
CCc1ccc2nc(Nc3cc(Cc4ccccc4)nc(NC4CCC(O)CC4)n3)sc2c1 (stereo not given),,8.33 µM (active)
Cc1cc(Cl)ccc1COc1ccnn1-c1cc(C(=O)O)ccn1,78.9% (inactive),
O=C(C(c1ccccc1)c1ccccc1)N1CCN(CC(O)COc2cccc3ncccc23)CC1 (stereo not given),,20.9 µM (active)
O=C(Nc1nc2cc(C(F)(F)F)cc(NC3CC3)n2n1)c1cccnc1,,3.66 µM (active)
OC[C@@H](O)[C@H](O)[C@H](O)[C@@H](O)CO,,5.96 µM (active)
C[N+]1(C)CCC(=C(c2ccccc2)c2ccccc2)CC1,70% (inactive),
C[C@H]1[C@H](C)CC[C@]2(C(=O)O)CC[C@]3(C)C(=CCC4[C@@]5(C)C[C@@H](O)[C@H](O)C(C)(C)C5CC[C@]43C)[C@H]12 (stereo not given in full),65.3% [at 17.3 µM] (inactive),
C=C1[C@H]2CCC3[C@]4(C)CCC[C@@](C)(C(=O)O)C4CC[C@]3(C2)[C@H]1OC(C)=O (stereo not given in full),72.9% (inactive),
CCCC(=O)c1cc(O)c(O)cc1O,78.3% [at 91.9 µM] (inactive),
COC(=O)[C@@H]1[C@H]2C[C@H]3c4[nH]c5ccccc5c4CCN3C[C@@H]2CC[C@@H]1O,81.7% (inactive),
CN1CC(=O)N/C1=N/C(=O)Nc1cccc(Cl)c1,89.4% (inactive),
CC(C)C[C@@H]1NC(=O)[C@@H](Cc2ccccc2)NC(=O)C(CCCCCC(=O)C2CO2)NC(=O)[C@@H]2CCCCN2C1=O (stereo not given in full),,0.0252 µM (active)
CC#CCn1c(N2CCCC(N)C2)nc2c1c(=O)n(Cc1nc(C)c3ccccc3n1)c(=O)n2C (stereo not given),73.3% (inactive),
C[C@@H]1C(=O)O[C@H](C)[C@H]1C[C@@H](O)[C@](C)(O)[C@H]1CC[C@@]2(O)C3=CC(=O)[C@@H]4C[C@@H](O)[C@@H](O)C[C@]4(C)C3CC[C@]12C (stereo not given in full),106% [at 17.3 µM] (inactive),
CC(=O)c1ccc2c(c1)c1cc(C(C)=O)ccc1n2CCNC(C)C,,0.372 µM (active)
CCCOC(c1cc2nccc(C(=O)O)c2[nH]1)c1ccccc1Cl (stereo not given),82.9% (inactive),
Cn1c(=O)c2c(ncn2C)n(C)c1=O,,inactive

SMILES,viability (% of control),Potency
CC[C@@]1(O)C(=O)OCc2c1cc1n(c2=O)Cc2cc3cc(O)ccc3nc2-1,,0.0186 µM (active)
CC1(C)C(O)CCC2(C)C1C(O)C=C1COC(=O)C12O (stereo not given),95.2% (inactive),
CN(C)CC[C@@H](c1ccc(Cl)cc1)c1ccccn1,80.7% (inactive),
CCCOc1ccc2c(c1)CC[C@@H]1[C@@H]2CC[C@]2(C)C(OC)CC[C@@H]12 (stereo not given in full),75.4% (inactive),
N#C[C@@H]1C[C@H](F)CN1C(=O)CNC1[C@H]2CN(C(=O)c3ccc(F)cc3)C[C@@H]12 (stereo not given in full),87.5% (inactive),
CC[C@H](C)C(=O)O[C@H]1C[C@H](O)C=C2C=C[C@H](C)[C@H](CC[C@@H](O)C[C@@H](O)CC(=O)O)[C@H]21,62.4% (inactive),
COc1c(C)c(C(=O)c2ccc(N)c(C(=O)O)c2)n2ccccc12,,inactive
CC1(C)CC[C@]2(C(=O)O[C@@H]3O[C@H](CO[C@@H]4O[C@H](CO)[C@@H](O)[C@H](O)[C@H]4O[C@@H]4O[C@H](CO)[C@@H](O)[C@H](O)[C@H]4O)[C@@H](O)[C@H](O[C@@H]4O[C@H](CO)[C@@H](O)[C@H](O)[C@H]4O)[C@H]3O)CC[C@]3(C)C(=CCC4[C@@]5(C)CC[C@@H](O)[C@@](C)(C(=O)O[C@@H]6O[C@H](CO)[C@@H](O)[C@H](O)[C@H]6O)C5CC[C@]43C)[C@@H]2C1 (stereo not given in full),73.4% [at 9.25 µM] (inactive),
CN(C)CCN(Cc1ccc(-c2ccc(CNCCc3ccccc3)cc2)cc1)C(=O)CCC1CCCC1,,1.03 µM (active)
CC(C)C[C@H](NC(=O)[C@@H](O)[C@H](N)Cc1ccccc1)C(=O)O,63.8% (inactive),
CCN(CC)C(=O)Cc1csc(NS(=O)(=O)c2cccc(Cl)c2C)n1,74.3% (inactive),
"Cc1c2oc3c(C)ccc(C(=O)NC4C(=O)NC(C(C)C)C(=O)N5CCCC5C(=O)N(C)CC(=O)N(C)C(C(C)C)C(=O)OC4C)c3nc-2c(C(=O)NC2C(=O)NC(C(C)C)C(=O)N3CCCC3C(=O)N(C)CC(=O)N(C)C(C(C)C)C(=O)OC2C)c(N)c1=O (stereo not given) (I: TVP[Sar][NMeV] / II: TVP[Sar][NMeV]; ester I:1-I:C, II:1-II:C; linker I:N-II:N via Actinocin(9to1); configuration not given here)",,0.0014 µM (active)
Nc1ccc(/C=C/C(=O)NCc2cc3cc(-c4ccc(C(=O)N5CCC(F)(F)CC5)cc4)cc(-c4ccc(F)cc4)c3o2)cn1,,148 nM (active) and 184 nM (active)
COc1ccc2c(c1)CN(C(=O)CCN1CCC(Cc3ccccc3)CC1)CCS2,,8.93 µM (active)
O=C(O)Cc1cccc2ccccc12,76.4% (inactive),
C[C@@H](Nc1cc(NS(=O)(=O)N2CCC2)nc(SCc2cccc(F)c2F)n1)[C@@H](O)CO,86.8% (inactive),
C=C1CCC2(C(=O)OC3OC(CO)C(O)C(O)C3O)CCC3(C)C(=CCC4C5(C)CCC(OC6OC(CO)C(OC7OC(C)C(O)C(O)C7O)C(OC7OCC(O)C(O)C7O)C6O)C(C)(C)C5CCC43C)C2C1 (stereo not given),89.9% [at 9.25 µM] (inactive),
CNS(=O)(=O)c1ccccc1Nc1nc(Nc2ccc(N3CCN(C)CC3)cc2OC)ncc1Cl,,0.0206 µM (active)
Cc1nn(C)c(COc2ccc(N3CCN(S(=O)(=O)N(C)C)CC3)cc2)c1-c1cccc2c(CCCOc3cccc4ccccc34)c(C(=O)O)n(CCN3CCOCC3)c12,,7.42 µM (active) and inactive
CNCCC(Oc1ccc(C(F)(F)F)cc1)c1ccccc1 (stereo not given),,18.8 µM (active)
